Experimental data as given in PubChem BioAssay (NCI).
This is part of a sample that, as a whole, favours compounds with a hit. Of some 79,000 tested, about 15% had one in any assay. A number with no mark means an inactive call. Active and inactive are the calls of the source. No stated cut-off is given here; in the data, active means growth inhibition above about 70%; inactive means the rest.

How the values were obtained:
[1] = NCI Yeast Anticancer Drug Screen. Data for the rad50 strain (AID 155);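 further: 0% = growth of vehicle-only cultures of the same strain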; details: S. cerevisiae rad50 strain growth inhibition; at 50.0 µM; stronger effect = higher value
Procedure, shortened: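 Genetically altered yeast (DNA repair pathway); compound treatment; growth inhibition vs vehicle ctrl.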

[2] = NCI Yeast Anticancer Drug Screen. Data for the mec2-1 strain (AID 157); details: S. cerevisiae mec2-1 strain, at 50.0 µM, stronger effect = higher value
Procedure, shortened: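 Cells of the genetically defined mec2-1 yeast strain are incubated with test compound. Inhibition of growth is calculated against vehicle-treated controls.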

[3] = NCI Yeast Anticancer Drug Screen. Data for the sgs1 mgt1 strain (AID 161);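 further: 0% = growth of cultures given vehicle only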; details: S. cerevisiae sgs1 mgt1 strain, at 50.0 µM, stronger effect = higher value
Procedure, shortened: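 Read-out: growth inhibition vs vehicle controls. Cells: mutant yeast strain deficient in DNA damage repair.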

[4] = NCI Yeast Anticancer Drug Screen. Data for the cln2 rad14 strain (AID 165);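 further: 0% = growth equal to vehicle treated cultures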; details: S. cerevisiae cln2 rad14 strain, at 50.0 µM, stronger effect = higher value
Procedure, shortened: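 The screen exposed genetically defined yeast (cln2 rad14) to test compounds and scored growth inhibition relative to vehicle-treated controls.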

[5] = NCI Yeast Anticancer Drug Screen. Data for the bub3 strain (AID 167); details: S. cerevisiae bub3 mutant strain, at 50.0 µM, stronger effect = higher value
Procedure, shortened: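 Yeast carrying a defined mutation is treated with each compound, and growth is compared with that of vehicle-exposed cells to give inhibition.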

[6] = NCI Yeast Anticancer Drug Screen. Data for the mlh1 rad18 strain (AID 175); details: S. cerevisiae mlh1 rad18 strain growth inhibition; at 50.0 µM; stronger effect = higher value
Procedure, shortened: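 Compound-treated yeast growth, normalised to vehicle controls. Strain bears defined DNA repair mutations.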

Row | Compound | growth inhibition [1] | growth inhibition [2] | growth inhibition [3] | growth inhibition [4] | growth inhibition [5] | growth inhibition [6]
1 | Cc1noc(/N=C/c2ccccc2)c1C | -6.8% | -5.45% | -5.3% | -28.1% | 4.4% | -2.5%
2 | O=C(N=Nc1c(O)[nH]c2c(Cl)cc(Cl)cc12)C(=O)Nc1cccc(C(F)(F)F)c1 | -8.85% | -14% | -24.6% | 13.8% | -23.8% | -14%
3 | C#CCN(C(=O)C(F)(F)F)C(/C=C\C(=O)OC)(C(=O)OCC)C(=O)OCC | -10.3% | -24.9% | -0.45% | -4.5% | -17.2% | -2.55%
4 | CC(NC(=O)C(N)CC(=O)O)C(=O)OC12CC3CC(CC(C3)C1)C2 (configuration not stated) | -55.5% | -62.4% | -22.6% | -0.95% | 12.7% | -10.8%
5 | O=C(CCC1CCCCC1)OCC1CCCO1 (configuration not stated) | 42.1% | 20.9% | 41.1% | 3.75% | 24.6% | 48.1%
6 | COC1OC(COS(=O)(=O)c2ccc(C)cc2)C2OC(C)(C)OC2C1OS(=O)(=O)c1ccc(C)cc1 (configuration not stated) | 54.9% | 16.8% | -4.4% | 84.2% (active) | 3.85% | 7.1%
7 | OC(c1ccccc1)(C1CCNCC1)C1CC1 (configuration not stated) | 9.8% | -10.4% | -4% | -20.4% | -16.6% | -6.45%
8 | NC(=O)NC(NC(=O)NC(NC(N)=O)c1ccco1)c1ccco1 (configuration not stated) | 11.3% | 15.4% | 10.7% | 6.1% | 2.05% | 15.3%
9 | OC(c1ccccc1)C(CN1CCCCC1)c1ccccc1 (configuration not stated) | 3.9% | 2.55% | 24.9% | -11.8% | 4.95% | 15.4%
10 | CC1CCC(C(C)C)C(NC(=O)c2cccnc2)C1 (configuration not stated) | 8.3% | -7.45% | -2.75% | 13.9% | 14.4% | 8.75%
11 | CCOC(=O)C1C(=O)CC1(C)C (configuration not stated) | 12.2% | 6.9% | 12.2% | 36% | 25.9% | 21.8%
12 | Cc1ccc(-c2cc(=O)c3cc(C)c(C)c(C(=O)O)c3o2)cc1 | 3.15% | 0.25% | 10.8% | 19.9% | 7.1% | 10.8%
13 | O=c1nc2c(c(-c3ccc(Br)cc3)[nH]1)COC/C2=C\c1ccc(Br)cc1 | 31.1% | 17.2% | 35.8% | 8% | 18.1% | 31.3%
14 | C/C=N\N1C(=O)c2ccccc2C1=O | 11.5% | 13.7% | 13.8% | 9.1% | 19.4% | 14.8%
15 | O=C(CCCCCCCCC(=O)OCC1OC(n2cnc3c(=O)[nH]cnc32)C(O)C1O)OCC1OC(n2cnc3c(=O)[nH]cnc32)C(O)C1O (configuration not stated) | -47.5% | -44.7% | -42.3% | -8.3% | -22.9% | -35.3%
16 | CC1=N/C(=C\c2cccs2)C(=O)O1 | 26.6% | 30.5% | 28.1% | 20.5% | 22.9% | 28.9%
17 | Nc1ccc(C(=O)NN2C(=O)C(Cl)C2c2ccccc2)cc1 (configuration not stated) | -30.2% | -31.8% | -62.5% | -1.8% | -30.4% | -38.2%
18 | O=C(Nc1nc2ncn(CCNCCn3cnc4nc(NC(=O)c5ccccc5)[nH]c(=O)c43)c2c(=O)[nH]1)c1ccccc1 | -10.2% | 14.1% | 17.5% | 25.9% | 16.8% | 17%
19 | C=C(C)[C@@]1(OC(=O)c2cc([N+](=O)[O-])cc([N+](=O)[O-])c2)C[C@@H]2CCCC[C@@H]21 | -43.5% | -26.1% | -15.8% | 5.8% | -7.9% | 2.1%
20 | CC(=O)OCc1c(COC(C)=O)c(-c2ccc(Cl)c(Cl)c2)n2c1CCC2 | 14.8% | -17.1% | 3.2% | 16.7% | -21.3% | 13.2%
21 | CCc1nc2ccccc2cc1C | 5.5% | -4.55% | 3.5% | -19.6% | 1.1% | 2.6%

Row | Compound | growth inhibition [1] | growth inhibition [2] | growth inhibition [3] | growth inhibition [4] | growth inhibition [5] | growth inhibition [6]
22 | CN(c1ccccc1)C1C(=O)N(c2ccccc2)C1/C=C/c1ccccc1 (configuration not stated) | -8.7% | 0.8% | 13.3% | 29.4% | 11.9% | 39.1%
23 | O=C1CC=C2C3CC4N(CCC45c4ccccc4N1C25)C/C3=C\CBr (configuration not stated) | -8.45% | -21.8% | -7.95% | 8.15% | 7.2% | -5.95%
24 | C[C@H](NC(=O)n1c2ccccc2c2ccccc21)C(=O)O | 2.5% | 5.2% | -20.1% | -5.9% | -1.05% | -2.95%
25 | CCc1nc(N)nc(N)c1-c1ccc2nn(-c3ccccc3)[n+]([O-])c2c1 | 4.25% | 10.8% | 20% | 14.8% | 14% | 4.85%
26 | COC(=O)n1c(=O)oc2ccc(Br)cc21 | 99% (active) | 99.1% (active) | 99.4% (active) | 99.4% (active) | 99.5% (active) | 99.2% (active)
27 | Cc1ccccc1N=Nc1c(-c2ccccc2)nn(C(=O)CC(=O)Nc2cccc(Cl)c2)c1-c1ccccc1 | 60.9% | 21.6% | 55.5% | 34.3% | 68% | 41.5%
28 | O=C1C[CH]([Ge](=[O])[O][Ge](=[O])[CH]2CC(=O)NC(=O)N2)NC(=O)N1 (configuration not stated) | 43.9% | 18.2% | 25.1% | 16.6% | -5.3% | 22.1%
29 | NC(=O)c1cc([N+](=O)[O-])cnc1Sc1ncccn1 | 40.8% | 14.9% | 21.7% | 18.2% | 29.9% | 44.6%
30 | O=C1C2=C(c3ccccc31)C(c1ccc(F)cc1)N1C(=O)CCSC1=N2 (configuration not stated) | 45.1% | 19.1% | 63% | 40.1% | 48.6% | 56.1%
31 | COc1ccc2c(c1)-c1c3c(cc4ccnc(c14)C2=O)OCO3 | 91.7% (active) | 93% (active) | 93.4% (active) | 91.5% (active) | 92% (active) | 91.8% (active)
32 | CCCCCCCCCCCl | 13.2% | 5.85% | 28.5% | 21.8% | 17.6% | 25%
33 | O=C(O)CC(O)C(F)(F)F (configuration not stated) | 17.4% | 0.45% | 1.95% | 8.65% | 5.3% | 26.5%
34 | O=C(N/C(=C\c1ccccc1Cl)c1nc2ccccc2[nH]1)c1ccccc1 | -20.5% | -15.1% | -23% | 10.2% | 38.9% | 10%
35 | O=C(O)CCc1nc[nH]c1[N+](=O)[O-] | -33.3% | -10.6% | -7.55% | -44.9% | 11.1% | 8.1%
36 | Fc1ccc(N2C(c3ccccc3)=N[C@@H](N3CCOCC3)[C@@H]2N2CCOCC2)cc1 | 21.4% | 11.2% | 4.2% | -19.9% | -2.2% | 20%
37 | COc1cc(/C=C/C=C2\CCC/C(=C\C=C\c3ccc(O)c(OC)c3)C2=O)ccc1O | 14.4% | -0.05% | 11.2% | 19.3% | 10.8% | 14.2%
38 | CCCOC(=O)c1cccnc1C(=O)OCCC | -0.2% | -10.2% | 1.5% | -22.4% | -2.5% | -6.4%
39 | C=CCCCCOCOCCOC | 13.7% | 17.6% | 5.8% | 0.5% | 0.15% | -28.4%
40 | O=[N+]([O-])c1ccc(C=NCCO)cc1 | 8.75% | 8.55% | 3.7% | -1% | 9.2% | -5.4%
41 | Nc1ccc2cn[nH]c2c1 | 3.5% | -11.6% | -6.95% | -10.4% | 5.8% | -2%
42 | CS(=O)(=O)OC1C(OC(=O)c2ccccc2)OC(COC(=O)c2ccccc2)C1OC(=O)c1ccccc1 (configuration not stated) | 14.8% | -13.6% | 4.9% | -28.7% | 9.7% | -13.8%
